Binding signal data for seven sequences are collected here from PMC7862700, “An all-to-all approach to the identification of sequence-specific readers for epigenetic DNA modifications on cytosine”.

What all share (assay): DAPPL (digital affinity profiling via proximity ligation, sequencing); 10 mM Tris-HCl pH 7.5, 50 mM NaCl, 1 mM DTT, 4% glycerol, room temperature, 30 min; GST-TFs on glutathione beads, 16-mer random dsDNA library, 0.1% formaldehyde crosslink after washing; high values mean tight binding
Holding throughout (conditions): protein: recombinant; tags: N-terminal GST; dsDNA, one strand shown

Experiment [1] addresses T1, FLI1 (Homo sapiens, UniProt Q01543 1-452).
T1 sequence: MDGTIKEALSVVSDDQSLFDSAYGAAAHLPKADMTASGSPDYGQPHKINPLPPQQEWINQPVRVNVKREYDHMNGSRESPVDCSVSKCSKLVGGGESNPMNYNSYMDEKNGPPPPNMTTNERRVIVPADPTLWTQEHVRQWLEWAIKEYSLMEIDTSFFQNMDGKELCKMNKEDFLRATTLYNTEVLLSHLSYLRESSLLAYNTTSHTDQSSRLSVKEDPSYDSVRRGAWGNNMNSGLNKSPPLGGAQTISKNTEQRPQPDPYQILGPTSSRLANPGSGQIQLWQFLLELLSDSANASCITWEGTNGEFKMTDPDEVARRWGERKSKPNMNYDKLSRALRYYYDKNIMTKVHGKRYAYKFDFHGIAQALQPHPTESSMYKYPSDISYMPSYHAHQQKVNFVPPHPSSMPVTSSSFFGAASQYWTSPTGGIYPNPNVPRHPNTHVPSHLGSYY
In outline:
(§1)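 Pools of DNA-barcoded human transcription factors, expressed in yeast as GST fusions on glutathione beads and combined with a tag-only sample, were incubated with 200 nmole of a 16-mer random double-stranded DNA library. Incubation took 30 min at room temperature in Tris/NaCl/DTT/glycerol buffer and was followed by washing, 0.1% formaldehyde crosslinking, proximity ligation (BsaI/T4 ligase, 1 h, 37 °C), PCR amplification and sequencing on an Illumina NextSeq500. Binding signal is the ratio of a hexamer's read frequency for a factor to its frequency for the tag-only sample.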

Experiment [2] concerns the target T2, ELK1 (Homo sapiens, UniProt P19419 1-428).
T2 sequence: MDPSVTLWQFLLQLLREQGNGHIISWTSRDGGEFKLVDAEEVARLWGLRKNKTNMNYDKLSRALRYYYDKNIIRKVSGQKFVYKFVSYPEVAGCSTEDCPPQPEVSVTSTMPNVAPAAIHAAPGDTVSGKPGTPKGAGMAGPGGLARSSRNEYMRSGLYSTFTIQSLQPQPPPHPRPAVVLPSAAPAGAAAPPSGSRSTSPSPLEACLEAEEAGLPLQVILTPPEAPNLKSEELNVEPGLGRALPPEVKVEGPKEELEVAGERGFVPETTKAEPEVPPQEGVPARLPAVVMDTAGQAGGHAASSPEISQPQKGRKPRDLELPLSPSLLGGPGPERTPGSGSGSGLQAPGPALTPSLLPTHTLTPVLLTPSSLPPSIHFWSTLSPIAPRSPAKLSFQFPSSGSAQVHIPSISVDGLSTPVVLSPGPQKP
The procedure, abridged: as §1

Experiment [3] has as its target T3, GABPA (Homo sapiens, UniProt Q06546 1-454).
T3 sequence: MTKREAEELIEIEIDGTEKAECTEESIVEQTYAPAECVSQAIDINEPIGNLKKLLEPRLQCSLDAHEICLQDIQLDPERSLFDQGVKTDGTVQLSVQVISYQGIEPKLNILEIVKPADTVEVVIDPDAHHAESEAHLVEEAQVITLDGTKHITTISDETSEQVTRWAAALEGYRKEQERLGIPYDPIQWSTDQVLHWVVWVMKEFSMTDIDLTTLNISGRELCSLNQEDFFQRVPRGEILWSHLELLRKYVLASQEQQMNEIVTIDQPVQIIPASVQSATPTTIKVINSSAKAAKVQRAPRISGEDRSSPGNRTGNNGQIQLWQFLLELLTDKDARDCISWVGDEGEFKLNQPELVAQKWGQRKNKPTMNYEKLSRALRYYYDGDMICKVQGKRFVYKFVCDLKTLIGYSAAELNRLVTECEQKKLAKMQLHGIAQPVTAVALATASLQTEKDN
The procedure, abridged:
as §1

Experiment [4] concerns the target T4, ERG (Homo sapiens, UniProt P11308 1-479).
T4 sequence: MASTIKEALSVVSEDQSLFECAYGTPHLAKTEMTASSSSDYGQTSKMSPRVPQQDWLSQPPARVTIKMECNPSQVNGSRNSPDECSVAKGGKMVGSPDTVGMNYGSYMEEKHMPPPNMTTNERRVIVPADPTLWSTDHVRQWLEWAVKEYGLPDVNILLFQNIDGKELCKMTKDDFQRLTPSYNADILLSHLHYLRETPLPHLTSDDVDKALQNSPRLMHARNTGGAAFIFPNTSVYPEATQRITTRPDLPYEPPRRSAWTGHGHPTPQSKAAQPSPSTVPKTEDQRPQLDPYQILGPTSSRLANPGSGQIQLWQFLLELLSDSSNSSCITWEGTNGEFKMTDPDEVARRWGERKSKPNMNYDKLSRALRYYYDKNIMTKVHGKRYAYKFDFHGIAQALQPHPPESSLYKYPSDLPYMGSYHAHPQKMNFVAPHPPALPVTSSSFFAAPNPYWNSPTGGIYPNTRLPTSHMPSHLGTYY
In outline: as §1

In experiment [5] the target is ELF1 (Homo sapiens, UniProt P32519 1-619). In outline:
as §1

Experiment [6] deals with T5, EHF (Homo sapiens, UniProt Q9NZC4 1-300).
T5 sequence: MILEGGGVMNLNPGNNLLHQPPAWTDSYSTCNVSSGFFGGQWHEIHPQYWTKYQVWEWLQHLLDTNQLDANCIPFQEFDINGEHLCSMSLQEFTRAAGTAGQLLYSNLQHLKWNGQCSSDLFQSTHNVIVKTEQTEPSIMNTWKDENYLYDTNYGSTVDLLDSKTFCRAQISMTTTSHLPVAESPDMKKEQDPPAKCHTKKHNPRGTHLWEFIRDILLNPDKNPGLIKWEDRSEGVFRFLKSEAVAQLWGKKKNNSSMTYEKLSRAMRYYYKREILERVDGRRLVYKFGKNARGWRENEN
The procedure, abridged: as §1

Experiment [7] addresses SPI1 (Homo sapiens, UniProt P17947 1-270). The procedure, abridged: as §1
The target in experiment [8] is SPIB (Homo sapiens, UniProt Q01892 1-262). The procedure, abridged: as §1
In experiment [9] the target is T6, ELK3 (Homo sapiens, UniProt P41970 1-407).
T6 sequence: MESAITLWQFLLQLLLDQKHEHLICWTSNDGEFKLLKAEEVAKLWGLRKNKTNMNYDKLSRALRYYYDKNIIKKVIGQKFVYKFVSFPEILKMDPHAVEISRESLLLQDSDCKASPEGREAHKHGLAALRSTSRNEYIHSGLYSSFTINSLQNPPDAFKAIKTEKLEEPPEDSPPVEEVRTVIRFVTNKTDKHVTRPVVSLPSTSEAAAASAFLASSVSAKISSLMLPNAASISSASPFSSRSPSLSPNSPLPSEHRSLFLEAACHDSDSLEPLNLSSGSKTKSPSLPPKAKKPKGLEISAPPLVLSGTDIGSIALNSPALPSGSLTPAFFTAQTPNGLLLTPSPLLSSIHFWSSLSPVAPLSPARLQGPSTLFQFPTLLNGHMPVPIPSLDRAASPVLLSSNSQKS
In outline: as §1

ELF1, sequence (P32519 whole entry): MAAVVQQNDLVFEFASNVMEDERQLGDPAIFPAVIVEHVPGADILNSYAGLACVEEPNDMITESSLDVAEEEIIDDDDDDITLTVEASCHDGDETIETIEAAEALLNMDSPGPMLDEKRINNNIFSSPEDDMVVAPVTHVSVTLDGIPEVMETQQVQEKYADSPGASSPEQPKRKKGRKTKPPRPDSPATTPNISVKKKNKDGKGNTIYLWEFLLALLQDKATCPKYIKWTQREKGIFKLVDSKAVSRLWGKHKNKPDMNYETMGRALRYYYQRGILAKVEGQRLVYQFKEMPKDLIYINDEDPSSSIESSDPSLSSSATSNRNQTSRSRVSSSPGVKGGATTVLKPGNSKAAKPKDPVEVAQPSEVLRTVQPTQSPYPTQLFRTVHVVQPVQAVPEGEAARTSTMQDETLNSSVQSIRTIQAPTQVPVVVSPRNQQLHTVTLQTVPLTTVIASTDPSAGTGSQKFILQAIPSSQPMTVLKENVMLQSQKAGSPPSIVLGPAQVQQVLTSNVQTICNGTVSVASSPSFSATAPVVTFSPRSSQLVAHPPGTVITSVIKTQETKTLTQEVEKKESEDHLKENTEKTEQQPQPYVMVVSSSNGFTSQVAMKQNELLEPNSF
SPIB, sequence (Q01892 whole entry): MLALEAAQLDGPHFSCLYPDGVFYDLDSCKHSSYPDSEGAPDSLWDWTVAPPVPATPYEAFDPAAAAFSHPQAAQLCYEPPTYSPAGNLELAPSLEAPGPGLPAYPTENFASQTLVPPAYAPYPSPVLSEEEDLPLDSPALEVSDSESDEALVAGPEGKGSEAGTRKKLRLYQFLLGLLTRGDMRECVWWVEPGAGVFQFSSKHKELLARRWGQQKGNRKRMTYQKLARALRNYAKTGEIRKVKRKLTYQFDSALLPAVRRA

Consider TGCGCG, for which the binding signal in [1] was 1.02 fold enrichment (6-mer frequency, TF over GST control); in [2], 1.05 fold enrichment (6-mer frequency, TF over GST control); in [3] it was 1.02 fold enrichment (6-mer frequency, TF over GST control); in experiment [4] it was 1.04 fold enrichment (6-mer frequency, TF over GST control); in experiment [5] it was 1.02 fold enrichment (6-mer frequency, TF over GST control); in experiment [6], 1.16 fold enrichment (6-mer frequency, TF over GST control). The binding signal in [7] was 1.16 fold enrichment (6-mer frequency, TF over GST control); in [8] it was 1.06 fold enrichment (6-mer frequency, TF over GST control); in experiment [9], 1.11 fold enrichment (6-mer frequency, TF over GST control).
With CACAAC, the binding signal in [1] was 1.24 fold enrichment (6-mer frequency, TF over GST control); in experiment [2] it was 1.24 fold enrichment (6-mer frequency, TF over GST control); in experiment [3], 1.3 fold enrichment (6-mer frequency, TF over GST control); in experiment [4], 1.25 fold enrichment (6-mer frequency, TF over GST control); in experiment [5] it was 1.28 fold enrichment (6-mer frequency, TF over GST control); in experiment [6], 1.21 fold enrichment (6-mer frequency, TF over GST control). The binding signal was 1.21 fold enrichment (6-mer frequency, TF over GST control) in experiment [7]; 1.23 fold enrichment (6-mer frequency, TF over GST control) in [8]; 1.22 fold enrichment (6-mer frequency, TF over GST control) in experiment [9].
As to TGATTC, the binding signal in experiment [1] is 1.12 fold enrichment (6-mer frequency, TF over GST control); in experiment [2], 1.09 fold enrichment (6-mer frequency, TF over GST control); in [3], 1.1 fold enrichment (6-mer frequency, TF over GST control); in experiment [4] it was 1.08 fold enrichment (6-mer frequency, TF over GST control); in experiment [5], 1.1 fold enrichment (6-mer frequency, TF over GST control); in experiment [6], 1.12 fold enrichment (6-mer frequency, TF over GST control). For the same sequence, the binding signal in experiment [7] is 1.06 fold enrichment (6-mer frequency, TF over GST control); in [8], 1.17 fold enrichment (6-mer frequency, TF over GST control); in experiment [9], 1.02 fold enrichment (6-mer frequency, TF over GST control).
For TTGCGG, the binding signal in experiment [1] is 1.37 fold enrichment (6-mer frequency, TF over GST control); in experiment [2], 1.14 fold enrichment (6-mer frequency, TF over GST control); in [3] it was 1.21 fold enrichment (6-mer frequency, TF over GST control); in [4] it was 1.28 fold enrichment (6-mer frequency, TF over GST control); in [5], 1.38 fold enrichment (6-mer frequency, TF over GST control); in experiment [6] it was 1.3 fold enrichment (6-mer frequency, TF over GST control). In addition, the binding signal is 1.61 fold enrichment (6-mer frequency, TF over GST control) in experiment [7]; 1.2 fold enrichment (6-mer frequency, TF over GST control) in [8]; 1.26 fold enrichment (6-mer frequency, TF over GST control) in [9].
Consider CATGCC, for which the binding signal in experiment [1] is 1.18 fold enrichment (6-mer frequency, TF over GST control); in experiment [2] it was 1.17 fold enrichment (6-mer frequency, TF over GST control); in experiment [3] it was 1.09 fold enrichment (6-mer frequency, TF over GST control); in experiment [4], 1.1 fold enrichment (6-mer frequency, TF over GST control); in experiment [5], 1.16 fold enrichment (6-mer frequency, TF over GST control); in experiment [6] it was 1.16 fold enrichment (6-mer frequency, TF over GST control). In addition, the binding signal in experiment [7] is 1.09 fold enrichment (6-mer frequency, TF over GST control); in [8] it was 1.11 fold enrichment (6-mer frequency, TF over GST control); in [9], 1.06 fold enrichment (6-mer frequency, TF over GST control).
Take CTCTAA: the binding signal in experiment [1] is 1.3 fold enrichment (6-mer frequency, TF over GST control); in experiment [2], 1.33 fold enrichment (6-mer frequency, TF over GST control); in experiment [3], 1.28 fold enrichment (6-mer frequency, TF over GST control); in [4] it was 1.32 fold enrichment (6-mer frequency, TF over GST control); in experiment [5], 1.37 fold enrichment (6-mer frequency, TF over GST control); in experiment [6], 1.41 fold enrichment (6-mer frequency, TF over GST control). Moreover, the binding signal was 1.35 fold enrichment (6-mer frequency, TF over GST control) in experiment [7]; 1.25 fold enrichment (6-mer frequency, TF over GST control) in experiment [8]; 1.43 fold enrichment (6-mer frequency, TF over GST control) in [9].
For TGTACA, the binding signal in experiment [1] was 1.22 fold enrichment (6-mer frequency, TF over GST control); in [2] it was 1.26 fold enrichment (6-mer frequency, TF over GST control); in experiment [3], 1.1 fold enrichment (6-mer frequency, TF over GST control); in [4], 1.24 fold enrichment (6-mer frequency, TF over GST control); in experiment [5], 1.23 fold enrichment (6-mer frequency, TF over GST control); in [6], 1.26 fold enrichment (6-mer frequency, TF over GST control). For the same sequence, the binding signal in experiment [7] was 1.28 fold enrichment (6-mer frequency, TF over GST control); in experiment [8] it was 1.35 fold enrichment (6-mer frequency, TF over GST control); in [9], 1.11 fold enrichment (6-mer frequency, TF over GST control).
